“And” between values parts separate entries of the source, which are not always exact repeats. Identical values can stand only once. Inconclusive results are not listed. The source made the active and inactive calls. Unless noted, the call rests on the fitted dose curve; in most records, active means well fitted curve in the direction sought with a large enough effect; inconclusive means small, poorly fitted or top-dose-only effect, or another doubt; inactive means no such curve, though single readings can be large; an effect the other way counts as inactive or inconclusive.

Experiment [1] is described as follows: Cell Viability - Jurkat (AID 426;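 active means dose-dependent loss of cell ATP signal giving a full or clear fitted curve, ranked by lower potency value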;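 further: potency means the concentration at half of the fitted maximal effect; cells exposed to compound for 40 hours at 37 °C before ATP read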). The following applies: qHTS. The method, boiled down: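 Cells of the human T-cell leukemia line Jurkat (E6-1) are seeded at 5000 per well, treated with compound across a concentration range for 40 hours at 37 °C, then lysed with CellTiter-Glo; luminescence reports ATP.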
Experiment [2] can be described thus: Cell Viability - Hek293 (AID 427;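 active means compounds whose dose-response curve shows a full or clear partial loss of cell viability, called from curve shape rather than a numeric limit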;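 further: potency means the concentration at half of the fitted maximal effect; cells exposed to compound for 40 hours at 37 °C before reading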). The settings on record: qHTS. The method, boiled down:
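Luminescent ATP content (CellTiter-Glo, 20 min at room temperature) was measured after a 40 hr, 37 °C compound exposure of HEK293 cells. AC50 values came from Hill-equation fits of qHTS concentration-response data normalized to DMSO and 100 uM tamoxifen.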
Background: In qHTS, concentration-response curves come from the screen itself.

The target in experiment [3] is Mitogen-activated protein kinase 10 (Mus musculus) (UniProt Q61831). In words: JNK3 AlphaScreen Assay (AID 530; active means well fitted curve in either direction with a large enough effect, not every such curve was filed as active;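 further: kinase came from lysate of stimulated human HepG2 cells; signal reports phosphorylation of biotinylated GST-cJun 1-79 at Ser73 with 10 µM ATP; on the % scale 0 is the no-effect control and ±100 the full control effect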). The following applies: JNK3 lysate, c-Jun phosphorylation; series mostly up to 57.1 µM. The method, boiled down: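 qHTS titrations with 15 min compound pre-incubation before adding ATP (10 uM final). Read-out: AlphaScreen of Ser73-phosphorylated biotin-GST-cJun using HepG2 lysate JNK3 activated by IL-1β and TNFα.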

Experiment [4] is described as follows: Cell Viability - NIH 3T3 (AID 541).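 Further: plate controls were DMSO alone for no effect and tamoxifen positive control for full effect; nearly all actives have a fitted effect of over 25% in size.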 The following applies: NIH 3T3 cell viability, qHTS; activity change, negative = cytotoxicity: at 92.2 µM (top of the series). The method, boiled down:
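Cells seeded at 1000/well, rested 5 hr at 37 °C, then dosed and incubated 40 hr at 37 °C. CellTiter-Glo added, 20 min room temperature, luminescence read. AC50 by Hill fit.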

A short description of experiment [5]: Cell Viability - H-4-II-E (AID 543). Further: nearly all actives have a fitted effect of over 35% in size. Further: potency means the concentration at half of the fitted maximal effect. The following applies: H-4-II-E rat hepatoma viability; series mostly up to 92.2 µM. The essentials: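 Cells seeded at 1500 per well and rested 5 hr; compounds added; 40 hr incubation at 37 °C; CellTiter-Glo added, 20 min at room temperature; luminescence read. Hill-equation fits gave AC50.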
Experiment [6] in a line: Cell Viability - LYMP2-021 (AID 974).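 Further: compound exposure lasts 24 hours at 37 °C; nearly all actives have a fitted effect of over 55% in size.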 Further: potency means the concentration at half of the fitted maximal effect. On activity change, negative = cytotoxicity: on the % scale 0 is the no-effect control and ±100 the full control effect. The following applies: LYMP2-021 lymphoblastoid cells viability; series mostly up to 92.2 µM. The method, boiled down: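 Loss of cellular ATP, measured with a luciferase-based CellTiter-Glo readout, serves as the toxicity signal in human lymphoblastoid cells treated for 24 hours at 37 C. Potency is reported as AC50 from a standard Hill model.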

Experiment [7] can be described thus: Cell Viability - LYMP2-002 (AID 977).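 Further: compound exposure lasted 24 h at 37 °C; plate controls were DMSO only for no effect and 92 µM tetraoctylammonium bromide for full effect.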 The following applies: LYMP2-002 lymphoblastoid cell viability, qHTS; series mostly up to 92.2 µM. The method, boiled down: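 Human lymphoblastoid cells (2500/well) in complete medium were preincubated 5 hr at 37 C, then exposed to compounds for 24 hr at 37 C. Intracellular ATP was read by CellTiter-Glo luminescence; AC50 came from Hill-equation concentration-response fits.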

The nature of experiment [8]: Cell Viability - LYMP2-007 (AID 979).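 Further: cells exposed to compound for 24 h before reading; nearly all actives have a fitted effect of over 60% in size.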 Further: potency means the concentration at half of the fitted maximal effect.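 On activity change, negative = cytotoxicity: 0% = DMSO only and the negative end = 92 µM tetraoctylammonium bromide.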 The following applies: LYMP2-007 lymphoblastoid cell viability; series mostly up to 92.2 µM. The method, boiled down: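 Cells are seeded at 2500 per well and rested 5 hr. Compounds are then added over a concentration series for 24 hr at 37 C. CellTiter-Glo is added for 30 min at room temperature before luminescence reading.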
The nature of experiment [9]: Cell Viability - LYMP2-014 (AID 983).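 Further: plate controls were DMSO only for no effect and 92 µM tetraoctylammonium bromide for full effect; nearly all actives have a fitted effect of over 50% in size.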 The settings on record: LYMP2-014 lymphoblastoid cells, viability qHTS; series mostly up to 92.2 µM. The method, boiled down: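 Cells are plated at 2500/well and left 5 hr at 37 C. Compounds are added across a concentration range and incubated 24 hr at 37 C in complete medium. CellTiter-Glo is added, and luminescence is read after 30 min at room temperature.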

The nature of experiment [10]: Cell Viability - LYMP2-020 (AID 986).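 Further: plate controls were DMSO only for no effect and tetraoctylammonium bromide at 92 µM for full effect; nearly all actives have a fitted effect of over 55% in size.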 The settings on record: series mostly up to 92.2 µM. The essentials:
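Seed 2500 cells per well and incubate 5 hr at 37 C. Add compounds at a concentration series and incubate 24 hr at 37 C. Add CellTiter-Glo, wait 30 min at RT, read luminescence, and fit a Hill curve for AC50.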

Experiment [11] can be described thus: Cell Viability - LYMP2-022 (AID 987). Further: nearly all actives have a fitted effect of over 55% in size. Further: potency means the concentration at half of the fitted maximal effect. The settings on record: LYMP2-022 lymphoblastoid cell viability; series mostly up to 92.2 µM. The method, boiled down: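 Cells were seeded at 2500 per well, rested 5 hr at 37 C, and treated with titrated compounds for 24 hr at 37 C. Cellular ATP was then quantified by luciferase luminescence, and AC50 values were derived from Hill-modelled concentration-response curves.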

Experiment [12] is described as follows: Cell Viability - LYMP2-026 (AID 989). Further: on the % scale 0 is the no-effect control and ±100 the full control effect; nearly all actives have a fitted effect of over 50% in size. The following applies: LYMP2-026 lymphoblastoid cell viability, qHTS; series mostly up to 92.2 µM. The method, boiled down: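 Cells are seeded at 2500 per well and held 5 hr at 37 C. Compounds are added in concentration series for 24 hr, then CellTiter-Glo reagent is applied and luminescence read.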
A short description of experiment [13]: qHTS assay for small molecule agonists of retinoid X receptor alpha signaling (AID 588544). The settings on record: HEK293T RXRa-UAS-bla, beta-lactamase reporter, 18 h; 530 nm emission.
Experiment [14] can be described thus: qHTS assay for small molecule antagonists of retinoid X receptor alpha signaling (AID 588546).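 Further: cells stimulated with 9-cis-retinoic acid as agonist; on the % scale 0 is the no-effect control and ±100 the full control effect.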 The settings on record: HEK293T RXRa-UAS-bla, beta-lactamase ratio, antagonist mode; measured here: W530 green channel, cytotoxicity proxy. The essentials:
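Beta-lactamase reporter inhibition, read as CCF4 fluorescence ratio (ex 405, em 460/530 nm) after 2 h at RT. HEK293T UAS-bla cells, 2500/well, were stimulated with 9-cis-RA at 500 or 100 nM final alongside test compound for 18 h at 37 C.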

For experiment [15], the target named is Voltage-gated inwardly rectifying potassium channel KCNH2 (Homo sapiens) (UniProt Q12809). The experiment is described as follows: qHTS Assay for Small Molecule Inhibitors of the Human hERG Channel Activity (AID 588834).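 Further: top concentration of the series differs between compounds; on the % scale 0 is the no-effect control and ±100 the full control effect; lower thallium flux fluorescence means stronger hERG block; nearly all actives have a fitted effect of over 50% in size.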 The settings on record: U2OS BacMam hERG, FluxOR thallium flux fluorescence; series mostly up to 92.2 µM. The method, boiled down: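 Homogeneous FluxOR thallium flux assay using hERG-expressing U2OS cells (BacMam). Compound treatment about 10 minutes preceded stimulation; reduced fluorescence taken as channel block.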

Experiment [16] is described as follows: Cellular Toxicity (caspase-3) NIH 3T3 (AID 666).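 Further: caspase signal read after 16 h compound exposure; 0% = DMSO basal and 100% = 100 µM tamoxifen stimulation.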 The settings on record: NIH 3T3 caspase-3 activation, apoptosis/toxicity, 0% DMSO, 100% is 100 µM tamoxifen; series mostly up to 92.2 µM. The essentials: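 Cells were plated at 1000 per well and incubated 5 hr at 37°C, then compound was added for 16 hr. Caspase-Glo 3/7 reagent followed for 20 min at room temperature before luminescence was read.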

Experiment [17] in a line: Cell Viability - LYMP2-004 (AID 966).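 Further: plate controls were DMSO only for no effect and tetraoctylammonium bromide control for full effect; nearly all actives have a fitted effect of over 65% in size.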 The following applies: LYMP2-004 lymphoblastoid cell viability, qHTS; series mostly up to 92.2 µM. The method, boiled down: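 qHTS cytotoxicity: human lymphoblastoid line, 24 hr compound treatment, 37 C, complete medium. Viability read as cellular ATP via luciferase luminescence; tetraoctylammonium bromide served as positive control.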

A short description of experiment [18]: Cell Viability - LYMP2-019 (AID 973).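 Further: 0% = DMSO alone and full effect = 92 µM tetraoctylammonium bromide; nearly all actives have a fitted effect of over 55% in size.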 The settings on record: LYMP2-019 lymphoblastoid cell line viability; series mostly up to 92.2 µM. The method, boiled down:
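Cytotoxicity is scored as a concentration-dependent drop in cellular ATP after cells (2500/well) receive compound for 24 hr at 37 C. Tetraoctylammonium bromide serves as positive control.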

A short description of experiment [19]: Cell Viability - LYMP2-023 (AID 975). The following applies: LYMP2-023 lymphoblastoid cell viability; series mostly up to 92.2 µM. The essentials: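 Steps: seed 2500 human lymphoblastoid cells per well, incubate 5 hr at 37 C, add compound for 24 hr at 37 C, add CellTiter-Glo, hold 30 min at room temperature, read luminescence. AC50 derived by Hill modelling.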

Experiment [20] can be described thus: Cell Viability - LYMP2-018 (AID 985).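 Further: compound exposure lasted 24 hr at 37 °C; plate controls were DMSO only for no effect and tetraoctylammonium bromide at 92 µM for full effect; nearly all actives have a fitted effect of over 50% in size.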 The following applies: LYMP2-018 lymphoblastoid cells, viability (qHTS); series mostly up to 92.2 µM. The method, boiled down: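 Seed 2500 lymphoblastoid cells per well, incubate 5 hr at 37 C, add compound and incubate 24 hr at 37 C, add CellTiter-Glo, wait 30 min at room temperature, then read luminescence.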

Sequence of Voltage-gated inwardly rectifying potassium channel KCNH2 (Homo sapiens) (Q12809 whole entry, looked up): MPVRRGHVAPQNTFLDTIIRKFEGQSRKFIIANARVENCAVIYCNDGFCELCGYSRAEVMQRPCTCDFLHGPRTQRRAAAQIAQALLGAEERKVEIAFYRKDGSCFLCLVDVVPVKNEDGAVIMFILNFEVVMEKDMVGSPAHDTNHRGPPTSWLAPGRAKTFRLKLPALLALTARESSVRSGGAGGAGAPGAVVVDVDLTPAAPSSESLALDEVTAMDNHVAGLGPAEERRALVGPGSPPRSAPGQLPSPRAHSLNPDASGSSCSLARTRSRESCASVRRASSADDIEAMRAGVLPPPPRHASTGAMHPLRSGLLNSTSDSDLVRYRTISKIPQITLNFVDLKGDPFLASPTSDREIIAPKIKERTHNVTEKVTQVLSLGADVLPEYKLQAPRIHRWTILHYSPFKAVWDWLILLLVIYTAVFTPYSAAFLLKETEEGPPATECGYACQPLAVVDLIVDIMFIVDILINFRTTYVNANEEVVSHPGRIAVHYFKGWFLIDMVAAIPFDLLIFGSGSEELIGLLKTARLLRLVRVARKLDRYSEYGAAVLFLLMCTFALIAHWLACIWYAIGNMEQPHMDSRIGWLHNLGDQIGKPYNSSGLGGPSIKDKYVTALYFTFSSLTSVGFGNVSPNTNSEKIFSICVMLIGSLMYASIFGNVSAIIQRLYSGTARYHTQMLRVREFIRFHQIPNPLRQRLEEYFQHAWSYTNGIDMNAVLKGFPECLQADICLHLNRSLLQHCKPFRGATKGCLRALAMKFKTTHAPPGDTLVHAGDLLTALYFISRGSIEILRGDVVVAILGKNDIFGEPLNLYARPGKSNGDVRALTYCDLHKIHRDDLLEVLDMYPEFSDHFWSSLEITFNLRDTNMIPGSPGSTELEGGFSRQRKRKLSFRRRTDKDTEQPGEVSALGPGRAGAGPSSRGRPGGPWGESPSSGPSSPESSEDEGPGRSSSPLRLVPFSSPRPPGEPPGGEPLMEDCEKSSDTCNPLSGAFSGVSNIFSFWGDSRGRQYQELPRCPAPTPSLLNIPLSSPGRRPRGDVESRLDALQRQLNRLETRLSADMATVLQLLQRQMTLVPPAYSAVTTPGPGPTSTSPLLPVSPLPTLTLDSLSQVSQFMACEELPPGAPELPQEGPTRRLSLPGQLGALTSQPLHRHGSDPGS

Turning to `CC(C)(OO)c1ccccc1`, the Potency in [1] was 28.3 µM (active); in experiment [2], > 92 µM (inactive); in [5], 25.1 µM (active); in [6] it was 50.1 µM (active); in experiment [8], 31.6 µM (active); in [11], 39.8 µM (active). The outcome in experiment [3] was inactive. In addition, the activity change, negative = cytotoxicity in experiment [4] is -123% (active). Also, the Potency entry in experiment [7], in [9], in experiment [10], in experiment [12] and in experiment [15] was “inactive” throughout. For the same compound, the max response in experiment [13] was 21.6% and -3.11%; in experiment [14], 16% and -6.37%.

`OCC1CO1` (stereo not given): the Potency in [1] and in experiment [2] was > 92 µM (inactive) throughout. Further, the compound was classed as inactive in experiment [3] and in experiment [16]. In addition, the activity change, negative = cytotoxicity in experiment [4] was -5.54% (inactive). The Potency entry in experiment [5], in [17], in [18], in [6], in experiment [19] and in experiment [7] was “inactive” each time. Besides, the Potency result in experiment [8], in [9], in [20], in experiment [10], in [11] and in experiment [12] was “inactive” in each case. The Potency entry in [15] is “inactive”. Besides, the max response in experiment [13] is -4.32%; in [14] it was 2.41% and -5.17%.

For the compound `c1nc[nH]n1`, the Potency in experiment [1] and in experiment [2] was > 92 µM (inactive) throughout. Further, the call in experiment [3] and in experiment [16] was inactive. Besides, in [4], the activity change, negative = cytotoxicity is -5.84% (inactive). Besides, the Potency entry in experiment [5], in experiment [17], in experiment [18], in [6], in experiment [19] and in [7] was “inactive” each time. In addition, the Potency entry in [8], in experiment [9], in experiment [20], in experiment [10], in experiment [11] and in [12] was “inactive” in each case. Moreover, the Potency entry in [15] was “inactive”. Also, the max response was -16.7% in [13] and 6.06% in experiment [14].

Take `CC(C)(C)OOC(C)(C)C`: the Potency in [1] and in experiment [2] was > 92 µM (inactive) in each case. Besides, the call in experiment [3] and in [16] was inactive. The activity change, negative = cytotoxicity in experiment [4] is -23.7% (inactive). Besides, the Potency result in [5], in [17], in experiment [18], in experiment [6], in [19] and in experiment [7] was “inactive” in each case. Besides, the Potency entry in experiment [8], in [9], in [20], in experiment [10], in experiment [11] and in [12] was “inactive” in each case. Moreover, the Potency result in experiment [15] was “inactive”. The max response was -0.936% in experiment [13] and -12.4% in experiment [14].

Turning to `NC(=S)Nc1ccccc1`, the Potency in [1] and in experiment [2] was > 92 µM (inactive) throughout. For the same compound, the result in [3] and in experiment [16] was inactive. The activity change, negative = cytotoxicity in [4] was -8.44% (inactive) and 0.7% (inactive). The Potency result in [5], in experiment [17], in [18], in experiment [6], in experiment [19] and in [7] was “inactive” throughout. Further, the Potency entry in experiment [8], in experiment [9], in experiment [20], in [10], in experiment [11] and in experiment [12] was “inactive” throughout. Further, in [15], the Potency entry was “inactive”. Further, the max response in experiment [13] is -11.1% and -12.4% and -6.79%; in [14], -15.9% and -3.13% and -6.62%.

The record behind these values is PubChem BioAssay (NCATS).
